Data as given in PubChem BioAssay AID1578 (Sanford-Burnham Center for Chemical Genomics, 2009).
The campaign covered roughly 290,000 compounds. About 3,000 (1%) were called active. This is one part of a sample in which actives are shown more often than they occur. Values without a mark were called inactive. No stated cut-off is given here; in the data, active means inhibition mostly above about 36% (no sharp cut-off); inactive means mostly below about 34%.

Assay: inhibition of NOD1-driven NF-kB reporter – cell-based, luminescence, uHTS, primary screen (AID 1578);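 further: HEK-293T reporter cells stimulated with the NOD1 agonist gamma-tri-DAP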
Details: NOD1-driven NF-kB luciferase reporter cells, at 4 µM, active compounds read high

SMILES | inhibition
CCCNC(=O)CN1C(=O)COc2ccc(S(=O)(=O)N3CCCCCC3)cc21 | -13.3%
COc1ccc(/C=N/NC(=O)CSc2ccccc2)cc1OC | -7.9%
O=C(Nc1cccc(C(=O)O)c1)Nc1ccc2c(c1)OCO2 | 74.1% (active)
Cc1ccc(S(=O)(=O)N2CCN(c3ccc([N+](=O)[O-])cn3)CC2)cc1 | -9.1%
Cc1ccc(C(=O)C(C)N2C(=O)NC(C)(c3ccccc3)C2=O)cc1 (configuration not stated) | -36.5%
O=C(c1ccc(N2CCCC2)c([N+](=O)[O-])c1)N1CCN(c2ccccn2)CC1 | -8.1%
CCOc1ccccc1C1C(C#N)=C(N)Oc2cc(C)n(Cc3ccccn3)c(=O)c21 (configuration not stated) | 4.8%
COc1ccccc1/C=C/C(=O)/C=C/c1ccccc1O | 94.3% (active)
Cc1ccccc1CC(=O)NC1CCCc2ccccc21 (configuration not stated) | 58.1%
COc1ccc(C2NC(=O)NC3=C2C(=O)CCC3)cc1 (configuration not stated) | -30.7%
Cc1ccc(N2CCN(C(=O)c3cccs3)CC2)cc1C | 1.8%
O=C(NN/C(=N/S(=O)(=O)c1ccc(Cl)cc1)c1ccccc1)c1ccc(O)cc1 | -79.7%
CCc1cc(=O)oc2cc(C)cc(OCC(C)=O)c12 | -8.5%
Cc1oc(S(=O)(=O)N2CCOCC2)cc1C(=O)Nc1ccc(Cl)cc1 | 0.4%
CC(C)c1ccc(Nc2nc(Cl)nc(Cl)n2)cc1 | -33%
CN(NS(=O)(=O)c1ccc(Br)cc1)c1nc(C(F)(F)F)nc2ccccc12 | 31.4% (active)
CCn1cc(C(=O)NCc2ccc3c(c2)OCO3)c(=O)c2cc(F)c(N3CCN(C(=O)c4ccco4)CC3)cc21 | 82.7% (active)
CCSc1nc2ccccc2n1CC(=O)N1CCCCC1 | 14.8%
C(=N\Nc1nc(N2CCCC2)nc(N2CCCC2)n1)/c1ccccc1OCc1ccccc1 | 7.9%
CC(C)(C)SCCNS(=O)(=O)c1ccc2ccccc2c1 | 7.5%
O=C(CN1CCCCCCC1)N/N=C/c1ccc([N+](=O)[O-])o1 | 8.4%
CC(C)C(NS(=O)(=O)c1ccccc1)C(=O)OCc1cc([N+](=O)[O-])cc2c1OCOC2 (configuration not stated) | -12.4%
Cc1ccc(-c2ccc(/C=C(\C#N)C(N)=S)n2C)cc1 | -19.8%

SMILES | inhibition
O=[N+]([O-])c1cc(/C=N/O)ccc1Sc1ccccc1 | 8.1%
CC/C(=N\NC(=S)Nc1cccc(C)c1)c1ccccc1 | 48.5% (active)
C=CCn1c(Sc2ncc([N+](=O)[O-])s2)n[nH]c1=O | 30.1% (active)
Cc1noc(NC(=O)c2ccc(Cl)c(Cl)c2)c1Cl | 67.6% (active)
N#Cc1c(NC(=O)c2ccccc2Cl)n(Cc2ccccc2)c2nc3ccccc3nc12 | 83.5% (active)
CCn1c(O)c(C=Nc2ccccc2)sc1=O | -27.2%
O=C(NCc1cccnc1)c1ccc(-c2ccccc2[N+](=O)[O-])o1 | -24.4%
Cc1cc(/C=C2\SC(=S)N(Cc3ccco3)C2=O)c(C)n1-c1cccnc1 | 8.2%
Cc1ccc(OCC(=O)NC(C)c2ccc(Cl)c(Cl)c2)c([N+](=O)[O-])n1 (configuration not stated) | -30.1%
O=C(Nc1ccccc1)c1cnc2ccccc2n1 | -56.8%
O=C(CSCC(=O)Nc1ccccc1)N/N=C/c1c(O)ccc2ccccc12 | 86.4% (active)
CCN(CC)S(=O)(=O)c1ccc(N/N=C(\C)c2ccncc2)c([N+](=O)[O-])c1 | 31%
Cc1ccc(NC(=O)CN(C)C(=O)Cc2c(Cl)cccc2Cl)cc1 | -9.1%
COc1ccc(OC)c(-c2csc(NC(=O)Cc3ccc(OC)c(OC)c3)n2)c1 | 25.1%
COc1cccc2c1cc1c(=O)n(CC(=O)N3CCCCCC3)nc(C)n12 | -16%
CCCCCCCC(O)CC(CC1CCCCC1)C(=O)NN (configuration not stated) | -15%
CCOC(=O)Cc1cnc(NC(=O)Cn2nnc(-c3ccc(OCC)cc3)n2)s1 | 0.4%
CC(C)(C)c1ccc(C(=O)Nc2ccc(Oc3cccnc3)nc2)cc1 | 29%
Cc1ccc(C(=O)CSc2ncnc3sc4c(c23)CCCC4)cc1 | 31%
Cc1ccc(C2=[N+]([O-])C3(CCCCC/C3=N\O)N(O)C2(C)C)o1 (configuration not stated) | 14.4%
C=CCN(Cc1cc(OC)ccc1OC)S(=O)(=O)N(C)C | 3.4%
Cc1ccc2c(c1)C1CN(C)CCC1N2C(=S)NC(=O)c1ccc(Cl)cc1Cl (configuration not stated) | -10.8%
CCCC(=O)NC(C)c1nc2ccccc2n1CC (configuration not stated) | -18.7%

SMILES | inhibition
O=C(Nc1ccc([N+](=O)[O-])cc1)c1nc[nH]c1C(=O)NC1CCCCC1 | 80.7% (active)
O=C(CN1CC[n+]2c(-c3ccccc3)csc21)c1ccc(Br)cc1 | -9.1%
O=C(Nc1cc(Sc2ccccn2)cc([N+](=O)[O-])c1)c1ccc([N+](=O)[O-])cc1 | 45.6%
CN1C(=O)/C(=C\c2ccccc2)Sc2ccc(C(=O)N3CCN(c4ccccn4)CC3)cc21 | 46.8%
CCCCCN(C(=O)NC(=O)NC(C)CC)S(C)(=O)=O (configuration not stated) | -3.8%
Cc1ccccc1NC(=O)c1ccc(Nc2c([N+](=O)[O-])cc([N+](=O)[O-])c3ccccc23)cc1 | 76.4% (active)
Cc1ccc(CS(=O)(=O)CCC(=O)NCCCN2CCCC2)cc1 | -5.9%
COC(=O)c1ccc(CNC(=O)N2CCN(S(=O)(=O)c3ccc(C)cc3)CC2)cc1 | -19.3%
Nc1nc(CCl)nc(N(c2ccccc2)c2ccccc2)n1 | 50.5% (active)
Nc1c(-c2ccccc2)c(CSc2nc3ccccc3[nH]2)nn1-c1cccc(C(=O)O)c1 | -21.3%
O=C(/C=C\Nc1ccccc1Br)c1ccc2c(c1)OCO2 | 59.6% (active)
O=Cc1ccccc1OCc1ccc2c(c1)OCO2 | 16.8%
Cc1cc(C)cc(C(=O)NC2CC(C)(C)NC(C)(C)C2)c1 | -11.3%
COc1ccc(N2CCN(C(=O)c3ccc(CNS(=O)(=O)c4cc(C)ccc4C)cc3)CC2)cc1 | -18.8%
Cc1nc([N+](=O)[O-])c(Br)n1CC(=O)c1ccc(Br)cc1 | 44.8%
NNC(=O)CSc1cccc2cccnc12 | -24.8%
O=C1C(Cl)=C(NCCCO)C(=O)c2ccccc21 | -20.7%
O=C1/C(=C/c2ccc([N+](=O)[O-])cc2)C=C(c2ccccc2)N1c1ccccc1 | -31.4%
CCOc1ccc(NC(=O)CSc2nnc(N)s2)c([N+](=O)[O-])c1 | -24.6%
Nc1nnnn1/N=C/C=C/c1ccccc1 | 10.1%
Cc1sc2nc(CSCC(=O)N(CCC#N)c3ccccc3)[nH]c(=O)c2c1C | -2.8%
